# Measurements reported in PubChem BioAssay.
# Activity calls are given as the source filed them.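 The calls were made as follows, unless noted: active = inhibition of the reporter signal at or above 50%; inactive = inhibition below 50%.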
# Experiments:
# [1] = inhibitors of TNFa-induced NFkB p65 translocation, primary screen, imaging, HUVEC, MLSMR starter and 10KST1 sets (AID 438;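 active = inhibition above 20% together with a positive visual image hit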;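 also: compound added about 3h40 before a 20 min TNFalpha stimulation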;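 as to inhibition: signal is the nuclear over cytoplasmic p65 intensity ratio per well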); details: HUVEC TNFa-induced p65 nuclear translocation; cell count: measured here: nuclei count (cytotoxicity indicator), at 2.08 µM; inhibition: at 2 µM, stronger effect = higher value, 0% TNFa-plus-vehicle, 100% no-TNFa wells
# [2] = inhibitors of mutant huntingtin aggregation, primary screen, imaging, exon1htt(103Q)mCFP cells, high-content imaging (AID 483;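 active = visual image review flags a hit and inhibition of aggregation exceeds 20%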;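 also: compound exposure lasted 3 days before fixation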;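 as to nuclei count: percent of the per-plate median nuclei count of sample wells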); details: exon1htt(103Q)mCFP cell line, aggregate imaging, at 2 µM; inhibition of aggregation: stronger effect = higher value; nuclei count: measured here: cell count, toxicity
# [3] = inhibitors of E-selectin induction by TNFa, primary screen, imaging, HUVEC, immunofluorescence, MLSMR starter and 10KST1 sets (AID 487;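 active = visually confirmed hit in the image check and inhibition above 20%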;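 as to inhibition: signal is fraction of cell area covered by stained E-selectin grains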;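 as to nuclei count: 100% = median nuclei count of all wells on the same plate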); details: HUVEC TNFalpha-induced E-selectin immunofluorescence imaging, at 2 µM; inhibition: stronger effect = higher value; nuclei count: measured here: cell number, toxicity
# [4] = biological target: Voltage-gated potassium channel subunit beta-2 (Rattus norvegicus) (UniProt P62483); assay: KvBeta enzyme negative modulators, primary screen, biochemical, NADPH fluorescence (AID 622;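 active = fluorescence slope higher than the sample average by over 3 SD, cut at about -0.22 in these data, passing the limit was not always enough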;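 also: slope of raw intensity against log time taken from 70 to 1610 s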); details: recombinant KvBeta, 4-cyanobenzaldehyde reduction, at 10 µM, stronger effect = higher value
# [5] = biological target: Voltage-gated potassium channel subunit beta-2 (Rattus norvegicus) (UniProt P62483); assay: KvBeta positive modulators, primary screen, biochemical, NADPH fluorescence (AID 623;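 active = NADPH fluorescence slope more negative than the mean of all samples by about 3 SD, 99.7% confidence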;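 also: fluorescence intensity change per second fitted from 20 to 320 s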); details: Recombinant KvBeta, NADPH fluorescence decrease slope, 10 min; at 10 µM; stronger effect = lower value
# [6] = biological target: Alpha-2C adrenergic receptor (Homo sapiens) (UniProt P18825); assay: modulators of alpha2C/GIRK thallium flux, primary screen, cell-based, HEK293 alpha2C/GIRK1/2 (AID 624;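 active = fluorescence slope after compound addition differing from the mean of all screened samples at 99.7% confidence, in either direction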;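 also: slope of fluorescence ratio to pre-addition baseline per second over 15 to 24 s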); details: thallium flux BTC fluorescence, at 10 µM, actives lie on both sides
# [7] = inhibitors of Sendai virus-induced IRF3 signaling, primary screen, TLR/RLR signaling modifier project, cell-based, Sendai virus stimulus, luciferase, 10K MLSCN set (AID 602276;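 active = inhibition at or above 50% at 10 µM; inactive = inhibition below 50%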;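 also: firefly luciferase from ISG56 promoter only with Renilla not read in this screen; 0% = Sendai virus plus DMSO and 100% = medium plus DMSO without virus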); details: HEK293 RL24 IRF3 luciferase reporter, at 10 µM, stronger effect = higher value
# [8] = inhibitors of poly I:C-induced TLR3 signaling, primary screen, cell-based, poly I:C stimulus, luciferase, 10K MLSCN set (AID 602277); details: HEK293-TLR3 RL24 IRF3 luciferase reporter, at 10 µM, stronger effect = higher value
# Chain of Alpha-2C adrenergic receptor (Homo sapiens) (P18825 whole entry, looked up): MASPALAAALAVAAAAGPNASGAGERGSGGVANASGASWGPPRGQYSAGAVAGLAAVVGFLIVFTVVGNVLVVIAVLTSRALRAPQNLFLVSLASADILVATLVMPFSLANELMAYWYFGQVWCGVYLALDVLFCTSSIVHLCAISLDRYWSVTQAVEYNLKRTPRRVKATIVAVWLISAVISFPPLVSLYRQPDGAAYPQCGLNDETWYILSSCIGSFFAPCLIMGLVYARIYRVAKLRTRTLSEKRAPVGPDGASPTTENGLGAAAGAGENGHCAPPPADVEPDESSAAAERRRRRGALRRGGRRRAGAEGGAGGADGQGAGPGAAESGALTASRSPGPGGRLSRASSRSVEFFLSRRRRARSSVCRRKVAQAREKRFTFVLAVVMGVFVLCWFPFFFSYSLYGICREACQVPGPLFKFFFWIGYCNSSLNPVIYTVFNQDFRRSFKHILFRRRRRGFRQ
# Chain of Voltage-gated potassium channel subunit beta-2 (Rattus norvegicus) (P62483 whole entry, looked up): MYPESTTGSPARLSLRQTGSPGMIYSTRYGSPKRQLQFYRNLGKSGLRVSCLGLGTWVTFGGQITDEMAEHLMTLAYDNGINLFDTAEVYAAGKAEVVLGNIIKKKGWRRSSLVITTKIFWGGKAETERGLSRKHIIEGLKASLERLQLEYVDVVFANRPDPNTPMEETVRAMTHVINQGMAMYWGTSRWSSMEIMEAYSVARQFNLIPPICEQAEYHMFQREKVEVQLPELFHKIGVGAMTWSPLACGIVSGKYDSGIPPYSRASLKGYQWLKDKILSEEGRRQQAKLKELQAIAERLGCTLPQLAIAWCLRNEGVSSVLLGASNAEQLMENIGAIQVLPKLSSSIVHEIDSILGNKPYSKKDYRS
SMILES,cell count [1],inhibition [1],inhibition of aggregation [2],nuclei count [2],inhibition [3],nuclei count [3],fluorescence slope [4],NADPH fluorescence slope [5],slope [6],inhibition [7],inhibition [8]
O=C1C2CC=CCC2C(=O)N1c1ccc(Cc2ccncc2)cc1 (stereo not drawn),591,-2.9% (inactive),-8.1% (inactive),107%,29.1% (inactive),95.7%,-0.43 (inactive),5.4e-05 (inactive),0.00567 (inactive),-2.68% (inactive),-12.7% (inactive)
CCOC(=O)C1=C(c2ccccc2)N2CCN=C2S1,507,-12.1% (inactive),18.9% (inactive),59%,-12.3% (inactive),94.2%,-0.521 (inactive),-1.6e-06 (inactive),0.00413 (inactive),1.18% (inactive),6.97% (inactive)
O=C(NCC1CCCO1)C1CCCN(Cc2cnn(-c3ccccc3)c2-n2cccc2)C1 (stereo not drawn),292,0.8% (inactive),5.3% (inactive),86.3%,-10.5% (inactive),92.7%,-0.39 (inactive),3.8e-06 (inactive),0.0039 (inactive),-11.1% (inactive),-10.8% (inactive)
Cc1nnc(NC(=O)CSc2nc3c(c(=O)n2C)SC(C)C3)s1 (stereo not drawn),734,-4.3% (inactive),-22.2% (inactive),98.5%,-7.8% (inactive),104%,-0.536 (inactive),-6.2e-05 (inactive),0.00476 (inactive),13.8% (inactive),34.3% (inactive)
COC(=O)c1ccccc1OCC(=O)NC1CCCCC1,400,2.8% (inactive),-13.9% (inactive),110%,-140% (inactive),112%,-0.511 (inactive),-1.1e-05 (inactive),0.00395 (inactive),-18.9% (inactive),-61.5% (inactive)
CCOC(=O)c1c(C)[nH]c(C(=O)CSc2nc3ccccc3o2)c1C,479,10.6% (inactive),-23.1% (inactive),107%,28.7% (inactive),94.5%,-0.3 (inactive),1.8e-05 (inactive),0.00682 (inactive),-1.31% (inactive),0.358% (inactive)
COC(=O)C1=C(C)n2nnnc2NC1c1ccc(Cl)cc1 (stereo not drawn),340,3.6% (inactive),-8.8% (inactive),99.4%,-119% (inactive),80.4%,-0.367 (inactive),1.8e-05 (inactive),0.00153 (inactive),2.58% (inactive),10.6% (inactive)
CCCC(=O)N(c1ccc2oc(=O)sc2c1)S(=O)(=O)c1ccccc1,318,3.5% (inactive),-12.8% (inactive),104%,-45.1% (inactive),80%,-0.61 (inactive),-2.4e-05 (inactive),0.00625 (inactive),14.8% (inactive),17.5% (inactive)
CCOC(=O)Cn1c(CCC(=O)O)ccc1-c1ccc(F)cc1,584,-5% (inactive),-12.4% (inactive),98.2%,-54.4% (inactive),97.7%,-0.548 (inactive),-2.7e-05 (inactive),0.00704 (inactive),15.5% (inactive),39.4% (inactive)
COc1ccc2c(c1)cc(C(=O)O)n2C,773,4.2% (inactive),-20.2% (inactive),77.6%,-10.3% (inactive),128%,-0.393 (inactive),-6.4e-05 (inactive),0.00479 (inactive),11.6% (inactive),23.7% (inactive)
O=C(NCCN1CCOCC1)NC1(C(F)(F)F)Oc2ccc(Cl)cc2O1 (stereo not drawn),457,16.3% (inactive),11% (inactive),96.4%,-51.7% (inactive),118%,-0.467 (inactive),-5.6e-05 (inactive),0.00481 (inactive),24.6% (inactive),37.9% (inactive)
Cc1ccc(CSC2=NCCN2C(=O)c2ccco2)cc1,661,1.3% (inactive),-14.6% (inactive),106%,-11.6% (inactive),115%,-0.613 (inactive),-1.3e-05 (inactive),0.00684 (inactive),-0.0387% (inactive),0.194% (inactive)
O=C(CSc1ncnc2c1oc1ccccc12)Nc1ccccc1C(F)(F)F,657,-2.9% (inactive),-15.8% (inactive),69.1%,-13.2% (inactive),106%,-0.556 (inactive),-5.9e-06 (inactive),0.00657 (inactive),-3.61% (inactive),1.95% (inactive)
CCCCSc1cc(C)nc2ncnn12,416,-4% (inactive),-3.2% (inactive),117%,12.1% (inactive),119%,-0.492 (inactive),3.1e-05 (inactive),0.00349 (inactive),-10.9% (inactive),9.98% (inactive)
C=CCn1c(=O)c2ccccc2n2c(SCC(=O)Nc3cc(C)on3)nnc12,469,-22.4% (inactive),-23.3% (inactive),113%,-50.6% (inactive),153%,-0.605 (inactive),-4.3e-05 (inactive),0.00622 (inactive),3.33% (inactive),5.94% (inactive)
Cc1ccc(C(=O)NCc2ccc3c(c2)OCO3)cc1S(=O)(=O)N1CCCCC1,437,4.7% (inactive),-2.6% (inactive),99.9%,-39.8% (inactive),113%,-0.451 (inactive),4.6e-05 (inactive),0.00487 (inactive),-2.9% (inactive),-10.9% (inactive)
Cn1c(=O)c2c(nc(CN3CCCCC3)n2CCc2ccccc2)n(C)c1=O,363,-1% (inactive),-29.9% (inactive),79%,-3.5% (inactive),158%,-0.572 (inactive),-1.3e-05 (inactive),0.00323 (inactive),-6.67% (inactive),-8.47% (inactive)
CC1NC2(C(=O)N(Cc3ccccc3)c3ccccc32)C2C(=O)N(c3ccccc3)C(=O)C12 (stereo not drawn),643,-5.3% (inactive),2.9% (inactive),113%,-33.8% (inactive),109%,-0.567 (inactive),-5.5e-05 (inactive),0.0066 (inactive),4.63% (inactive),26% (inactive)
CC(c1ccccc1)n1cnc2ccccc21 (stereo not drawn),590,-2.5% (inactive),17.1% (inactive),94.1%,-48% (inactive),148%,-0.364 (inactive),-6.9e-05 (inactive),0.00531 (inactive),7.98% (inactive),19% (inactive)
COc1ccc(-n2c(Cc3cccn3C)nnc2SCC(=O)Nc2cccc(OC)c2)cc1,545,0.5% (inactive),5.4% (inactive),93.7%,-28.8% (inactive),90.2%,-0.632 (inactive),2.3e-05 (inactive),0.00546 (inactive),-1.72% (inactive),5.53% (inactive)
NC(=O)C(Cc1ccccc1)NS(=O)(=O)c1ccc(N2CCCC2=O)cc1 (stereo not drawn),570,-8.7% (inactive),4.5% (inactive),100%,-5.1% (inactive),95.5%,-0.585 (inactive),-4e-05 (inactive),0.00321 (inactive),8.09% (inactive),-25% (inactive)
COc1cccc2cc(C(=O)N3CCN(c4ccc(C)cc4C)CC3)c(=O)oc12,800,-3.4% (inactive),-43.1% (inactive),116%,-30.2% (inactive),110%,-0.565 (inactive),-1.5e-05 (inactive),0.00579 (inactive),-9.04% (inactive),5.89% (inactive)
CCC(C)NC(=O)c1cn(CC)c2ccc(S(=O)(=O)N(C)C)cc2c1=O (stereo not drawn),603,-11.6% (inactive),-11.6% (inactive),111%,-70.7% (inactive),125%,-0.376 (inactive),1.4e-05 (inactive),0.00604 (inactive),19.1% (inactive),29.7% (inactive)
Cn1c(=O)oc2cc(S(=O)(=O)N3CCN(c4ccccn4)CC3)ccc21,826,8% (inactive),24.1% (inactive),116%,-36.5% (inactive),117%,-0.577 (inactive),-4.3e-05 (inactive),0.00702 (inactive),15% (inactive),31.2% (inactive)
O=C(CCS(=O)(=O)c1cccc2nsnc12)NCc1ccccc1,718,3.1% (inactive),-14.8% (inactive),93.6%,-24.5% (inactive),114%,-0.567 (inactive),3.6e-05 (inactive),0.00505 (inactive),-2.94% (inactive),5.74% (inactive)
COCc1nnc(NC(=O)CCCOc2ccccc2)s1,732,2.1% (inactive),-7.8% (inactive),92%,-11.3% (inactive),103%,-0.42 (inactive),9.1e-06 (inactive),0.00536 (inactive),1.61% (inactive),9.03% (inactive)
CCOCCCNC(=O)CN1CCN(Cc2ccccc2C)C1=O,600,-4.4% (inactive),-25.9% (inactive),108%,-42% (inactive),117%,-0.574 (inactive),-5.1e-05 (inactive),0.00699 (inactive),-1.33% (inactive),19.7% (inactive)
CC(C)[C@H](NC(=O)OC(C)(C)C)c1nnc(SCC(=O)Nc2ccc(Br)cc2)o1,402,-6.7% (inactive),6.5% (inactive),107%,-13.2% (inactive),130%,-0.457 (inactive),2.2e-05 (inactive),0.00396 (inactive),2.98% (inactive),28.3% (inactive)
